PubChem BioAssay (EPA / NIEHS)
Inconclusive results are not listed. Activity calls are given as the source filed them. How the source made its calls, unless noted: active means hit-call score of the fitted dose curve at least 0.9, where 1 is the maximum; inconclusive means response in the unintended direction; inactive means score below 0.9.

Legend:
[1] = molecular target: Estrogen receptor beta (Homo sapiens) (UniProt Q92731); experiment: OT_ER_ERbERb_1440: Odyssey Thera (OT) 24-hour HEK293T Protein-Complementation Assay for Estrogen Receptor-beta/-beta Homodimer (AID 2283380);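 further: scored as signal increase over DMSO baseline for both agonists and antagonists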
Method in brief: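 HEK293T cells stably expressing ER beta LBD (aa 310-547) homodimer fragment-complementation reporter, dosed 24 h. Cells formaldehyde-fixed, Draq5-stained; gain in nuclear (agonist) or nuclear plus cytoplasmic (antagonist) fluorescence versus DMSO read by laser scanning cytometry.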

[2] = molecular target: Estrogen receptor (Homo sapiens) (UniProt P03372); experiment: OT_ERa_GFPERaERE_0480: Odyssey Thera (OT) 8-hour HeLa Transcription Induction Assay for Estrogen Receptor (AID 2283381; active means hit-call score of the fitted dose curve at least 0.9, where 1 is the maximum; inactive means score below 0.9)
Method in brief: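 Cells (HeLa) receive compound; after 8 h, reporter fluorescence is imaged and quantified by high-content analysis. Gain-of-signal relative to DMSO gives the endpoint.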

[3] = molecular target: Estrogen receptor (Homo sapiens) (UniProt P03372); experiment: OT_ERa_GFPERaERE_0120: Odyssey Thera (OT) 2-hour HeLa Transcription Induction Assay for Estrogen Receptor (AID 2283382)
Method in brief: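 Measures ESR1 pathway reporter gain-of-signal in HeLa cells after a 2-hour treatment, detected as fluorescent protein induction by microscopy, DMSO as baseline.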

[4] = molecular target: Bile acid receptor (Homo sapiens) (UniProt Q96RI1); experiment: OT_FXR_FXRSRC1_0480: Odyssey Thera (OT) 8-hour HEK293T Protein-Complementation Assay for Farnesoid X receptor/SRC-1 Co-activator (AID 2283383)
Method in brief: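 Co-activator recruitment to FXR was measured in living HEK293T cells, where interaction of the two fused partners restored an active fluorescent reporter. Signal gain after 8 h treatment was referenced to DMSO.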

[5] = molecular target: Bile acid receptor (Homo sapiens) (UniProt Q96RI1); experiment: OT_FXR_FXRSRC1_1440: Odyssey Thera (OT) 24-hour HEK293T Protein-Complementation Assay for Farnesoid X receptor/SRC-1 Co-activator (AID 2283384)
Method in brief: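 Cell-based binding reporter: interaction of FXR with SRC-1 brings reporter fragments together, giving a fluorescence signal read 24 h after dosing of HEK293T cells.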

[6] = molecular target: Retinoic acid receptor RXR-alpha (Homo sapiens) (UniProt P19793); experiment: OT_NURR1_NURR1RXRa_1440: Odyssey Thera (OT) 24-hour HEK293T Protein Complementation Assay for Nurr1/retinoid X receptor (RXR) (AID 2283386)
Method in brief: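 Measured as fluorescence from a reconstituted split reporter, this 24 h HEK293T complementation assay scores compound-induced gain of Nurr1/RXRα association relative to DMSO.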

[7] = molecular target: Peroxisome proliferator-activated receptor gamma (Homo sapiens) (UniProt P37231); experiment: OT_PPARg_PPARgSRC1_0480: Odyssey Thera (OT) 8-hour Protein-Complementation Assay for Peroxisome Proliferator-activated Receptor Gamma / SRC-1 Co-activator (AID 2283387);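 further: nuclear to cytoplasmic split Venus YFP fluorescence ratio reporting PPARg SRC-1 interaction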
Method in brief: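 Read-out: 488 nm N/C fluorescence ratio from complemented Venus YFP fragments, ≥350 cells per image, gain-of-signal fitted against DMSO baseline. Fusions of PPARg/SRC-1 with IFP1/IFP2 expressed transiently in HEK293T; compounds applied 8 h.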

[8] = molecular target: Peroxisome proliferator-activated receptor gamma (Homo sapiens) (UniProt P37231); experiment: OT_PPARg_PPARgSRC1_1440: Odyssey Thera (OT) 24-hour Protein-Complementation Assay for Peroxisome Proliferator-activated Receptor Gamma/ SRC-1 Co-activator (AID 2283388);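 further: nuclear to cytoplasmic ratio of reconstituted Venus YFP fluorescence in fixed imaged cells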
Method in brief: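 Transient HEK293T, YFP fragments 1-158/159-239 (mutant IFP1/IFP2) fused to PPARg/SRC-1; 24 h dosing; fix 4% formaldehyde, Draq5; Opera imaging 488/635 nm; N/C ratio, gain vs DMSO.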

[9] = molecular target: Retinoic acid receptor RXR-alpha (Homo sapiens) (UniProt P19793); experiment: OT_NURR1_NURR1RXRa_0480: Odyssey Thera (OT) 8-hour HEK293T Protein Complementation Assay for Nurr1/retinoid X receptor (RXR) (AID 2283385)
Method in brief: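 Compounds are applied to HEK293T cells carrying Nurr1 and RXRα linked to reporter fragments. After 8 h, fluorescence intensity reports heterodimer formation, with DMSO as baseline.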

[10] = CEETOX_H295R_11DCORT: CeeTox H295R High-throughput Steroidogenesis Assay for 11-Deoxycortisol (11DCORT) (AID 2283432; active means hit-call score of the fitted dose curve at least 0.9, where 1 is the maximum; inactive means score below 0.9;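 on AC50: 11-deoxycortisol secreted into the medium measured by LC-MS/MS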); details: actives raise or lower the signal
Method in brief: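 H295R cells; 10 uM forskolin prestim 48 h; compound in 0.1% DMSO 48 h; media extracted with MTBE; 11-deoxycortisol by LC-MS/MS, 7-point standard curve; gain/loss vs DMSO baseline; viability by MTT in same wells.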

[11] = CEETOX_H295R_OHPREG: CeeTox H295R High-throughput Steroidogenesis Assay for OH-Pregnenolone (OHPREG) (AID 2283434; active means hit-call score of the fitted dose curve at least 0.9, where 1 is the maximum; inactive means score below 0.9); details: actives raise or lower the signal
Method in brief: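 H295R cells pre-stimulated 48 h with 10 uM forskolin, then exposed 48 h to chemical in 0.1% DMSO. 17alpha-hydroxypregnenolone in medium quantified by MTBE extraction and HPLC-MS/MS; bidirectional fit versus DMSO, viability checked by MTT.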

[12] = CEETOX_H295R_OHPROG: CeeTox H295R High-throughput Steroidogenesis Assay for OH-Progesterone (OHPROG) (AID 2283435; active means hit-call score of the fitted dose curve at least 0.9, where 1 is the maximum; inactive means score below 0.9;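 on AC50: human adrenal H295R cells primed 48 h with 10 µM forskolin; 17alpha-hydroxyprogesterone secreted into medium measured by HPLC-MS/MS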); details: actives raise or lower the signal
Method in brief: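 Secreted 17alpha-hydroxyprogesterone is read by tandem MS from media of forskolin-primed H295R cells dosed with chemical for 48 h. Activity is fitted in both directions against DMSO baseline; cytotoxic concentrations are re-tested diluted.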

[13] = CEETOX_H295R_CORTIC: CeeTox H295R High-throughput Steroidogenesis Assay for Corticosterone (CORTIC) (AID 2283437; active means hit-call score of the fitted dose curve at least 0.9, where 1 is the maximum; inactive means score below 0.9;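 further: corticosterone secreted into medium quantified by mass spectrometry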;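 on AC50: human H295R adrenal cells prestimulated with forskolin before chemical exposure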); details: actives raise or lower the signal
Method in brief: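 H295R adrenal cells prestimulated 48 hours with 10 uM forskolin, then exposed 48 hours to chemical in 0.1% DMSO. Corticosterone in medium measured by HPLC-MS/MS after MTBE extraction; MTT viability in the same wells; bidirectional fit versus DMSO.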

[14] = CEETOX_H295R_CORTISOL: CeeTox H295R High-throughput Steroidogenesis Assay for Cortisol (AID 2283438; active means hit-call score of the fitted dose curve at least 0.9, where 1 is the maximum; inactive means score below 0.9;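 further: cortisol secreted into medium quantified by LC-MS/MS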); details: actives raise or lower the signal
Method in brief: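 Human adrenocortical H295R cells (passage ≤10) received test chemicals for 48 h after forskolin priming. Secreted cortisol was measured by LC-MS/MS.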

[15] = CEETOX_H295R_DOC: CeeTox H295R High-throughput Steroidogenesis Assay for DOC (AID 2283439; active means hit-call score of the fitted dose curve at least 0.9, where 1 is the maximum; inactive means score below 0.9); details: actives raise or lower the signal
Method in brief: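 Secreted DOC was quantified from H295R media by HPLC-MS/MS after 48 h chemical exposure following 48 h forskolin (10 uM) prestimulation. Values were fitted in both directions relative to DMSO, the negative control and baseline.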

[16] = molecular target: Agonist Androgen Response Element (ARE), AR (gene 367) (UniProt P10275); experiment: OT_AR_ARELUC_AG_1440: Odyssey Thera (OT) 24-hour CHO-K1 Luciferase Assay for Agonist Androgen Response Element (ARE) (AID 2283379)
Method in brief: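 CHO-K1 cells carrying an ARE-driven luciferase reporter were exposed to compounds for 24 h. Luminescence was then read after adding a D-luciferin/ATP mix, and activity was scored as a gain in signal over DMSO vehicle.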

Measured: AC50

Sequence of Retinoic acid receptor RXR-alpha (Homo sapiens) (P19793 whole entry, looked up, the tested form may be a part): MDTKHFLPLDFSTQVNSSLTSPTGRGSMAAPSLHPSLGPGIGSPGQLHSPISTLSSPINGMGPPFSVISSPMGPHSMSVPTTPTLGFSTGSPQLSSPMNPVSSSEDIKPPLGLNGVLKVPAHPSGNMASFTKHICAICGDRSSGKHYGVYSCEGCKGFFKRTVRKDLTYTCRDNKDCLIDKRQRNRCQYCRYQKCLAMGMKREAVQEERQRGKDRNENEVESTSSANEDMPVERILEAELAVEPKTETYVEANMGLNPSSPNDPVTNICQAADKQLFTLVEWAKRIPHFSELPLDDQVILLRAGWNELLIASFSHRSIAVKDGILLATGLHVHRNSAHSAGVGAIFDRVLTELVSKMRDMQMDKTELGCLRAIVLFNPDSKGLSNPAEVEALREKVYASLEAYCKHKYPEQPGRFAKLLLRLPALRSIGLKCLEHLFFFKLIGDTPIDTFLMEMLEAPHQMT
Sequence of Bile acid receptor (Homo sapiens) (Q96RI1 whole entry, looked up, the tested form may be a part): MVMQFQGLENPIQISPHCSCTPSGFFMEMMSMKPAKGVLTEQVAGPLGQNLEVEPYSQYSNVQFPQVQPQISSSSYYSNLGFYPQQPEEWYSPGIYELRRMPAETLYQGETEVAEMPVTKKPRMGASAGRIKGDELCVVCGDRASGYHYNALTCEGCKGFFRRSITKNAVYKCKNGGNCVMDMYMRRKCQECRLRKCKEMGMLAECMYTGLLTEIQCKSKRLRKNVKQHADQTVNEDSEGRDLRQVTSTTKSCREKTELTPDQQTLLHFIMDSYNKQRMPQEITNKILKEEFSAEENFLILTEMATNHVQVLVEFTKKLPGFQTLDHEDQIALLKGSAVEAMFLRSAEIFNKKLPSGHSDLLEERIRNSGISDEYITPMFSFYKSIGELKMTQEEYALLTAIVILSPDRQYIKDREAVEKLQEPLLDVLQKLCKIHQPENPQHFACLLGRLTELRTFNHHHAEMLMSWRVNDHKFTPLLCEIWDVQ
Sequence of Estrogen receptor beta (Homo sapiens) (Q92731 whole entry, looked up, the tested form may be a part): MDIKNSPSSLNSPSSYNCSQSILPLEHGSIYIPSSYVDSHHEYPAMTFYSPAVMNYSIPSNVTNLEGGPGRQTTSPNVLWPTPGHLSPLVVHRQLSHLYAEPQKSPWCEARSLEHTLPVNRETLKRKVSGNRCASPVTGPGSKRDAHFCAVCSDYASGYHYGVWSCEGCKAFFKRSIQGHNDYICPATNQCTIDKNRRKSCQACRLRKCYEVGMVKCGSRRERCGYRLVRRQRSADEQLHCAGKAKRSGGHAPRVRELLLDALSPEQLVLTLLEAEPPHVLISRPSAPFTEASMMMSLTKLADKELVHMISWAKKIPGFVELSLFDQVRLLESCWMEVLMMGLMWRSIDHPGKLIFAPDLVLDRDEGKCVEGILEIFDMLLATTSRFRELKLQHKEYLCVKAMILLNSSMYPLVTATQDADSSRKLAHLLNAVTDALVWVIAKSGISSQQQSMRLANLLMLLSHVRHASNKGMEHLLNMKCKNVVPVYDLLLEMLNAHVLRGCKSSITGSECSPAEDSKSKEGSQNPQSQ
Sequence of Estrogen receptor (Homo sapiens) (P03372 whole entry, looked up): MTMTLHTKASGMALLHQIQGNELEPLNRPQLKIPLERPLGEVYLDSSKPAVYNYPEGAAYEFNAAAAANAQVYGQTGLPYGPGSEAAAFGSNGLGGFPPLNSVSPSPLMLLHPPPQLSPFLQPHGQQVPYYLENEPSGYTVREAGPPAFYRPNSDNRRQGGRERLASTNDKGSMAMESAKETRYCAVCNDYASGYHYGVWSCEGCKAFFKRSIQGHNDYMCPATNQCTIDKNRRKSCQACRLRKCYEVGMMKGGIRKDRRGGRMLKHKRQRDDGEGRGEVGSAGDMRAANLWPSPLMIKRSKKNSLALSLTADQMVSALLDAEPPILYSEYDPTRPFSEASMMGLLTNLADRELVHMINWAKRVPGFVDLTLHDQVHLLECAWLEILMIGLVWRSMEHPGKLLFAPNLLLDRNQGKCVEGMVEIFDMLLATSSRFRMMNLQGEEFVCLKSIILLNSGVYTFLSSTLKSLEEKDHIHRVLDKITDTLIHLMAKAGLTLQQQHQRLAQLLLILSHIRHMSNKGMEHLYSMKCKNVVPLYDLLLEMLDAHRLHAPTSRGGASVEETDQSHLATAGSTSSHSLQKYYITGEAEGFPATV
Sequence of Peroxisome proliferator-activated receptor gamma (Homo sapiens) (P37231 whole entry, looked up, the tested form may be a part): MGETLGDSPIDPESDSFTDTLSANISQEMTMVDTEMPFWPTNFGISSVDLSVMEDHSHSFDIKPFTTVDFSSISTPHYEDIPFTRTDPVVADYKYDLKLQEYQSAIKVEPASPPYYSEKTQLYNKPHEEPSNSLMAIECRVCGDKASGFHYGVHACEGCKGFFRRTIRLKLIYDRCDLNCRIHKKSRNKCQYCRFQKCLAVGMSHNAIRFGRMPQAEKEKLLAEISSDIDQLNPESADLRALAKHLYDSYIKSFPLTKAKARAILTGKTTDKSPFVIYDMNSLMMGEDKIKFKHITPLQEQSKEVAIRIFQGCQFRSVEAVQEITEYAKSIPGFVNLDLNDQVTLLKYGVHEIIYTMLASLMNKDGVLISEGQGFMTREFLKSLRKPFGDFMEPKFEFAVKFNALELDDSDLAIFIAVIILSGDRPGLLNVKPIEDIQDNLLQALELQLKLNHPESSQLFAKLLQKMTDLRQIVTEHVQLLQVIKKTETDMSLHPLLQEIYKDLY
Sequence of Agonist Androgen Response Element (ARE), AR (gene 367) (P10275 whole entry, looked up): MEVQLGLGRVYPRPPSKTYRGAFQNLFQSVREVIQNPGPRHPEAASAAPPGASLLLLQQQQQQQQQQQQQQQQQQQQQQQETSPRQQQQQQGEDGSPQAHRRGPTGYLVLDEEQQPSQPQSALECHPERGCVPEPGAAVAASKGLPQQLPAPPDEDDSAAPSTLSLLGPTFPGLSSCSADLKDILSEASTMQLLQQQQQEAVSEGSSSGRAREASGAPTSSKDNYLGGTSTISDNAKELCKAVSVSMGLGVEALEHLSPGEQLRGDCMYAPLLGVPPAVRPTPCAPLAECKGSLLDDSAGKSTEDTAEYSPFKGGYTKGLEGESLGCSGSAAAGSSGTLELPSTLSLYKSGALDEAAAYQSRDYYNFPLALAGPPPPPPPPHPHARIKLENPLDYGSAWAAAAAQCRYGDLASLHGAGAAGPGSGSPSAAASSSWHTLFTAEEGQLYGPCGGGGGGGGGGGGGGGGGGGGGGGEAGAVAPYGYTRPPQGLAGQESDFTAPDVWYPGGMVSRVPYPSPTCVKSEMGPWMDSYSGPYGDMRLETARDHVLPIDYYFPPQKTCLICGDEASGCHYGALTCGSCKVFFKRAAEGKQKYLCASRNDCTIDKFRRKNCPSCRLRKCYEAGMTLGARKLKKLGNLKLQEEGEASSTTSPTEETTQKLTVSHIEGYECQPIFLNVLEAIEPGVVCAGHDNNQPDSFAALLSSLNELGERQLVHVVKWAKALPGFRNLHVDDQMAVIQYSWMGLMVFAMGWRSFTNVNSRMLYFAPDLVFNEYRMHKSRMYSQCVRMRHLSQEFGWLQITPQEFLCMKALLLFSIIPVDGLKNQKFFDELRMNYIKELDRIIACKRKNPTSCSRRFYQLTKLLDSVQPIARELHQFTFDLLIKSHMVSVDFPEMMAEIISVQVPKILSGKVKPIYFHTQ

CCCCCCOC(=O)CCCCC(=O)OCCCCCC
inactive: [1] | [2] | [3] | [4] | [5] | [6] | [7] | [8]

NC(=O)Nc1ccccc1
inactive: [1] | [2] | [3] | [9] | [6]

CCCC(CC)c1ccccc1 (stereo unspecified)
inactive: [1] | [2] | [3] | [9] | [6] | [7] | [8]

Nc1ccc(C(=O)O)cc1
inactive: [1] | [2] | [3] | [4] | [5] | [9] | [7] | [8]

CCCCc1ccc(Cl)cc1
inactive: [1] | [2] | [3] | [4] | [5] | [9] | [7] | [8]

CCOC(=O)c1ccc(C)cc1
inactive: [1] | [2] | [3] | [9] | [6] | [7] | [8]

CCN1CN(CC)CN(CC)C1
not listed: [6] | [16]
inactive: all other assays above

O=S(=O)(O)c1ccc(N=Nc2c(O)ccc3ccccc23)cc1
inactive: [1] | [2] | [3] | [9] | [6] | [7] | [8]

CCCCC(CC)COS(=O)(=O)O (stereo unspecified)
inactive: [1] | [2] | [3] | [4] | [6]

C=C[C@@]1(C)CC(=O)[C@]2(O)[C@@]3(C)[C@@H](O)CCC(C)(C)[C@@H]3[C@H](O)[C@H](OC(C)=O)[C@@]2(C)O1
active: [1] 27.4 µM | [2] 89.1 µM | [9] 0.183 µM | [6] 0.396 µM | [10] 510 nM | [11] 817 nM | [12] 799 nM | [13] 609 nM | [14] 726 nM | [15] 418 nM
inactive: [3] | [7] | [8]

CC1(C)[C@@H]2CC[C@@]1(C)C(=O)C2
inactive: [1] | [2] | [3] | [9] | [6]

COc1cc(O)c(C(=O)c2ccccc2)cc1S(=O)(=O)O
inactive: [16] | [1] | [2] | [3] | [6] | [7] | [8]

C=CCOC(=O)c1ccc(C(=O)OCC=C)c(C(=O)OCC=C)c1
inactive: [1] | [2] | [3] | [9] | [7] | [8]

CN(C)c1ccc2nc3ccc(=[N+](C)C)cc-3sc2c1
inactive: [8] | [10] | [11] | [12] | [13] | [14]
active: [1] 14.7 µM | [2] 40.6 µM | [3] 28.2 µM | [9] 26.3 µM | [6] 15.3 µM | [7] 31.1 µM | [15] 598 nM

CCCCNC(=S)NCCCC
inactive: [1] | [2] | [3] | [4] | [5] | [9] | [6] | [7] | [8]

CCCCCCCCCCCC(=O)N(C)CC(=O)O
inactive: [1] | [2] | [3] | [9] | [7] | [8]

O=C(O)C1CCC(C(=O)O)CC1 (stereo unspecified)
inactive: [1] | [2] | [3] | [4] | [6] | [7] | [8]

O=C(Nc1ccccc1)c1cc(Cl)ccc1O
active: [1] 33.9 µM | [5] 17.5 µM | [6] 16.1 µM
inactive: [2] | [3] | [4] | [9] | [7] | [8]

CCCCCCOc1ccc(N)cc1
inactive: [2] | [3] | [4] | [9] | [6] | [7] | [8]
active: [5] 14.3 µM

COC(=O)c1ccccc1C
inactive: [1] | [2] | [3] | [6] | [7] | [8]

O=C(O)/C=C/c1ccccc1
inactive: [3] | [6] | [7] | [8]
active: [2] 23.4 µM

O=C(O)CC(C(=O)O)S(=O)(=O)O (stereo unspecified)
inactive: [2] | [3] | [9] | [6] | [7] | [8]

C/C=C/C=C/CCCCCCCO
inactive: [2] | [3] | [4] | [9] | [7] | [8]
active: [6] 5.06 µM
